Source: PubChem BioAssay (NCATS)
Values joined by “and” are separate entries in the source; they are usually repeats but may differ in a detail not shown here. Equal entries are not always repeated. Results filed as inconclusive are left out. Active and inactive are the calls of the source. Unless noted, calls come from the whole dose curve; as a rule, active = well fitted curve in the direction sought with a large enough effect; inconclusive = small, poorly fitted or top-dose-only effect, or another doubt; inactive = no such curve, though single readings can be large; an effect the other way counts as inactive or inconclusive.

How the values were obtained:
[1] = qHTS assay for environmental chemicals that activate the Aryl hydrocarbon Receptor (AhR) signaling pathway (AID 651777); details: 1A2-DRE human hepatoma cells, luciferase, 24 h; activation: stronger effect = higher value; note: % of control where 0% means no effect; nearly all actives have a fitted effect of over 15% in size
Procedure, shortened: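 Following a 24 hr incubation with test chemicals at 37 C and 5% CO2, 1A2-DRE human hepatoma cells received One-Glo reagent; after 30 min at room temperature, luciferase output reflected CYP1A2 induction via AhR.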

[2] = target: Peroxisome proliferator-activated receptor alpha (Homo sapiens) (UniProt Q07869); assay: qHTS assay for small molecule agonists of the peroxisome proliferator-activated receptor alpha (PPARalpha) signaling pathway (AID 651778); details: PathHunter PPARalpha complementation, chemiluminescence, 6 h; max response: stronger effect = higher value; note: % of control where 0% means no effect
Procedure, shortened: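 Chemiluminescence from complemented enzyme reported PPARalpha activation in cells after 6 hr of compound treatment at 37 C. The detection reagent was incubated for 60 min at room temperature, and compounds were scored as agonists.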

[3] = target: Nuclear receptor ROR-gamma (Homo sapiens) (UniProt P51449); assay: qHTS assay for small molecule antagonists of the retinoid-related orphan receptor gamma (ROR-gamma) signaling pathway (AID 651802); note: nearly all actives have a fitted effect of over 60% in size; note: potency is the fitted concentration of half-maximal effect
Procedure, shortened: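 Steps: cells dispensed; compound or DMSO transferred by pin tool; doxycycline added to induce the ROR response element-driven luciferase; plates held 16hr at 37C; ONE-Glo added and luminescence measured.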

[4] = qHTS assay for small molecule antagonists of the retinoid-related orphan receptor gamma (ROR-gamma) signaling pathway - cell viability counter screen (AID 720652; active = well fitted curve in the direction sought with a large enough effect in the repeat runs; an effect the other way counts as inactive or inconclusive;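 note: CHO reporter cells with doxycycline-induced ROR-gamma expression; compound exposure lasted 16 hr before ATP read; % is set by controls: 0 for no effect and ±100 for the full control effect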)
Procedure, shortened: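 Steps: seed CHO cells bearing TET-inducible ROR and ROR response element-luciferase; rest 5 hr at 37 C; add compound, then doxycycline; incubate 16 hr; add CellTiter-Glo and read luminescence as ATP-based viability.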

[5] = qHTS assay for small molecule agonists of the antioxidant response element (ARE) signaling pathway measured by Nrf2-dependant transcriptional activity - cell viability counter screen (AID 720653; active = well fitted curve in the direction sought with a large enough effect in the repeat runs; an effect the other way counts as inactive or inconclusive; note: % is set by controls: 0 for no effect and ±100 for the full control effect); details: ARE-bla HepG2 viability, CellTiter-Glo ATP luminescence, 16 h; stronger effect = lower value
Procedure, shortened: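 Cytotoxicity counter screen: intracellular ATP quantified by CellTiter-Glo luminescence in the same ARE-bla HepG2 plates, after 16 h compound exposure and a 2 h beta-lactamase substrate step.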

[6] = qHTS assay for cell viability of the p53RE-bla HCT-116 cell line (AID 743292); note: % is set by controls: 0 for no effect and ±100 for the full control effect; nearly all actives have a fitted effect of over 55% in size
Procedure, shortened: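 After plating at 4,000 cells per well and a 5 h rest at 37 C, HCT-116 cells carrying p53RE-bla received test chemicals in DMSO. Sixteen hours later at 37 C, CellTiter-Glo was added and luminescence recorded following 30 min at room temperature.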

[7] = target: Tyrosine-protein kinase Yes (Homo sapiens) (UniProt P07947); assay: qHTS for small molecule inhibitors of Yes1 kinase: Primary Screen (AID 686947);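 note: plate controls were DMSO with enzyme for no effect and no-enzyme DMSO wells for full effect; nearly all actives have a fitted effect of over 60% in size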
Procedure, shortened: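 ADP-Glo luminescence reports ADP formed by 4 nM Yes1 phosphorylating poly(E4Y) (0.3 mg/mL) with 0.1 mM ATP for 60 min at room temperature, following 20 min compound preincubation; normalised between DMSO wells with and without enzyme.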

[8] = qHTS for small molecule inhibitors of Yes1 kinase: Counter Assay (AID 686950);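 note: no kinase present so only ADP-Glo detection of a fixed ADP amount is tested; luminescence from ADP-Glo reporting ADP in a fixed ATP and ADP mixture; 0% = DMSO wells with ATP plus ADP and -100% = ATP-only wells without ADP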
Procedure, shortened: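 ADP-Glo luminescence read after a 60 min room-temperature incubation of compound with an ATP/ADP mix (0.08 mM/0.02 mM) and no kinase, following a 20 min compound preincubation. Signal scaled between ATP+ADP (max) and 0.1 mM ATP-only (min) wells; Tris pH 7.5, Mg2+, DTT.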

[9] = qHTS Assay for Identifying Gametocytocidal Compounds (AID 743244);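 note: % is set by controls: 0 for no effect and ±100 for the full control effect; actives lower the fluorescent signal which means gametocytes are killed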; details: P. falciparum 3D7 stage III-V gametocytes, alamarBlue, 72 h; max response: stronger effect = lower value
Procedure, shortened: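 Compounds are pinned into medium, gametocytes (stage III–V, 3D7, 20,000 cells/well) added, and plates held 72 h at 37 °C in 5% CO2. AlamarBlue follows for 24 h before fluorescence reading.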

[10] = qHTS profiling for inhibitors of Plasmodium falciparum (3D7) proliferation (AID 743322; call rule not given here;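 note: infected erythrocytes exposed to compound for 72 h before lysis; 100% = DMSO vehicle wells and 0% = 0.29 µM artemisinin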); details: P. falciparum 3D7 proliferation; at 28.7 µM (top of the series) unless noted
Procedure, shortened: (§1)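 Parasite DNA was quantified by SYBR Green I fluorescence (ex 485, em 535 nm) after overnight lysis in saponin/Triton buffer at room temperature. Cultures at 0.3% parasitemia and 2.5% hematocrit were first exposed to compound for 72 h at 37 C; signals were normalised to artemisinin (0.29 uM) and vehicle wells.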

[11] = qHTS profiling for inhibitors of Plasmodium falciparum (DD2) proliferation (AID 743323; call rule not given here); details: lower = more inhibition; at 28.7 µM (top of the series) unless noted
Procedure, shortened: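 1536-well qHTS; infected RBCs 0.3% parasitemia/2.5% Hct final; cpd 72 h 37 C 5% CO2; lysis buffer + SYBR Green I, o/n RT dark; FI 485/535; norm. to 0.29 uM artemisinin and DMSO, plate-stack corrected.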

[12] = qHTS profiling for inhibitors of Plasmodium falciparum (HB3) proliferation (AID 743324); details: Plasmodium falciparum HB3 blood-stage proliferation; at 28.7 µM (top of the series) unless noted;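 note: 100% = DMSO vehicle wells and 0% = artemisinin-treated control wells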
Procedure, shortened: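 SYBR Green fluorescence (485 ex/535 em) of lysed cultures, incubated overnight at room temperature in the dark, quantifies parasite DNA. Infected erythrocytes at 0.3% parasitemia and 2.5% hematocrit were exposed 72 h; values normalized to DMSO and 0.29 uM artemisinin controls.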

[13] = qHTS assay for cell viability of HEK293 cells (AID 743288); details: ATP luminescence (CellTiter-Glo), 18 h, stronger effect = lower value; note: % is set by controls: 0 for no effect and ±100 for the full control effect; nearly all actives have a fitted effect of over 50% in size
Procedure, shortened: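 Readout is luciferase-coupled ATP content (CellTiter-Glo luminescence, 30 min room temperature) as a measure of metabolically competent cells. Parental HEK293 cells were plated 5 h or more before compound addition, then treated 18 h at 37 C.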

[14] = target: Arylsulfatase A (Homo sapiens) (UniProt P15289); assay: qHTS screen for enhancers of Arylsulfatase A (ASA1): LOPAC Validation Assay (AID 720538); details: outcome: dose series up to 57.5 µM
Procedure, shortened: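 Enhancer assay in patient-derived MLD fibroblasts carrying ASA-I179S: 48 h compound exposure at 37 C, then 14 h room-temperature pNCS turnover (0.5 mM final) in lysis buffer. Read by fluorescence at 525/598 nm after NaOH stop.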

[15] = qHTS for compounds that reverse cellular toxicity of Amyloid beta (A-beta) peptide in yeast: LOPAC Validation Assay (AID 720559);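 note: plate controls were DMSO for no effect and equimolar ferric chloride plus clioquinol rescue for full effect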
Procedure, shortened: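 Rescue of A-beta toxicity was scored as yeast growth by 600 nm absorbance after 48 hr at 30 C with compound. Normalization used DMSO (negative) and equimolar ferric chloride plus clioquinol (positive).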

[16] = qHTS for Activators of Parkin Expression: LOPAC Validation Assay (NLuc Reporter) (AID 720572)
Procedure, shortened: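 Compound effects on Parkin promoter activity were measured as NanoLuc luminescence after 24 h at 37 C. The neuronal reporter line also carried FLuc, which was read first. LOPAC compounds were tested at 7 concentrations, with normalization to DMSO (0%) and positive control (100%).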

[17] = target: T1, Hexokinase-4 (Homo sapiens) + Glucokinase regulatory protein (Homo sapiens) (UniProt P35557+Q14397); assay: qHTS assay for inhibitors of recombinant human GCK-GKRP interaction: Diaphorase-coupled assay (AID 743205)
Procedure, shortened: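 A kinetic fluorescence read (Ex 525/Em 590 nm, every minute for 30 minutes) tracked resorufin from a G6PDH-diaphorase coupled GCK reaction. It contained 10 nM GST-GCK, 10 nM FLAG-GKRP, 5 mM glucose, 0.4 mM ATP in Hepes pH 7.6. Normalized to with/without-enzyme DMSO controls.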

[18] = target: T1, Hexokinase-4 (Homo sapiens) + Glucokinase regulatory protein (Homo sapiens); assay: qHTS assay for inhibitors of recombinant human GCK-GKRP interaction: ADP-Glo assay (AID 743206);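 note: plate controls were DMSO plus enzyme for no effect and no enzyme for full effect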
Procedure, shortened: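 Pin-transferred compounds meet a 15 nM GST-GCK/15 nM FLAG-GKRP/2 uM S6P mix (dispense concentrations). ATP is then added to 0.4 mM final with 5 mM glucose, and the reaction runs 60 min at room temperature. ADP is quantified luminescently.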

[19] = target: T1, Hexokinase-4 (Homo sapiens) + Glucokinase regulatory protein (Homo sapiens); assay: qHTS assay for inhibitors of recombinant human GCK-GKRP interaction: HTRF assay (AID 743207);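 note: 0% = DMSO with GCK present and -100% = DMSO wells lacking GCK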
Procedure, shortened: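 After 60 min equilibration at room temperature with anti-FLAG XL665 and anti-GST antibodies, FRET ratio (665/615 nm, excitation 320 nm) was read. Proteins: GST-GCK and FLAG-GKRP, each 5 nM, plus 2 uM S6P, pH 7.1 buffer; GCK-free wells define minimum signal.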

[20] = qHTS profiling of the MIPE4 collection as inhibitors of Plasmodium falciparum (3D7) proliferation (AID 743344; call rule not given here;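 note: scaled between DMSO vehicle wells and 0.29 µM artemisinin as full inhibition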); details: P. falciparum 3D7 in erythrocytes, SYBR Green DNA fluorescence, 72 h; at 28.5 µM (top of the series) unless noted
Procedure, shortened: as §1

Chain of Peroxisome proliferator-activated receptor alpha (Homo sapiens) (Q07869 whole entry, looked up): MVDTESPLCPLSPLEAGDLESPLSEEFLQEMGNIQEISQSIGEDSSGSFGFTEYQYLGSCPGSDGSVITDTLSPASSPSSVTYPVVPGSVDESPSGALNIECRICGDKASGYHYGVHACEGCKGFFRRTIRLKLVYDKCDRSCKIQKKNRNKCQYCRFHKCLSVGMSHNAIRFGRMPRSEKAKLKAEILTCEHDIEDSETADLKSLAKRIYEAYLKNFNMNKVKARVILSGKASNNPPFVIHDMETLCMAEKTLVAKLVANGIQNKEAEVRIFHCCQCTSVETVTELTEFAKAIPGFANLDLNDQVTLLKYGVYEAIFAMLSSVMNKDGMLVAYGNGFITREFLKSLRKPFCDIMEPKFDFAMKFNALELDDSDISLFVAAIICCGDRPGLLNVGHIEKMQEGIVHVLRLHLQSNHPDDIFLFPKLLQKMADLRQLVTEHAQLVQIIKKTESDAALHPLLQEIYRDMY
T1 sequence (P35557 whole entry, looked up): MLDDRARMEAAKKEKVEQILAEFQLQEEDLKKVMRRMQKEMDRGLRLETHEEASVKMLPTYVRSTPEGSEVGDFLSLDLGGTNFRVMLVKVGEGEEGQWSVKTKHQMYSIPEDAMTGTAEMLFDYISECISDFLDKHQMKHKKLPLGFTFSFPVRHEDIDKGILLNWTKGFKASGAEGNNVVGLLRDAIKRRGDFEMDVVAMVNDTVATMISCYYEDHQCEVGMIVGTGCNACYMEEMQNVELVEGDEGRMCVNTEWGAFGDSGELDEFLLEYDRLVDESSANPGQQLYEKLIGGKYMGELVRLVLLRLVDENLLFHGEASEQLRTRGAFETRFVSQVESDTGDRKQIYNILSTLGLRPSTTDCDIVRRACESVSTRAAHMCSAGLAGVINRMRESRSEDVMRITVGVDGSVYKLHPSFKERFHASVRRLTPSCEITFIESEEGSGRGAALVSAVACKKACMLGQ
T1 sequence (Q14397 whole entry, looked up): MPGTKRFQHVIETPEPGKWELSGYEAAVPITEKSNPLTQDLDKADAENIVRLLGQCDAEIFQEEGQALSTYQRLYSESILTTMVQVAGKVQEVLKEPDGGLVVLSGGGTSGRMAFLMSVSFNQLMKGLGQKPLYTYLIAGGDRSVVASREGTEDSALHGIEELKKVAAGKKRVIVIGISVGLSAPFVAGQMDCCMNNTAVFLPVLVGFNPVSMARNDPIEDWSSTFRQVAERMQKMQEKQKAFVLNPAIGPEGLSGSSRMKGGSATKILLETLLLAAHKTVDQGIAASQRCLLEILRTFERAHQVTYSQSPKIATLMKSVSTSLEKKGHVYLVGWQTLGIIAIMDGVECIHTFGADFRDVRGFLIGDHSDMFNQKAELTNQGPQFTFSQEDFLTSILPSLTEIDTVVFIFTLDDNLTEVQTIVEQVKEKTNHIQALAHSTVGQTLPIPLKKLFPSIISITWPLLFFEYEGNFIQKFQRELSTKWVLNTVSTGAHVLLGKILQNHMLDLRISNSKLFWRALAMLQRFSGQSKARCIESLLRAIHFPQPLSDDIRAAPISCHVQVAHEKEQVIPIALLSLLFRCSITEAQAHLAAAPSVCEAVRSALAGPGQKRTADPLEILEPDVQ
Chain of Tyrosine-protein kinase Yes (Homo sapiens) (P07947 whole entry, looked up): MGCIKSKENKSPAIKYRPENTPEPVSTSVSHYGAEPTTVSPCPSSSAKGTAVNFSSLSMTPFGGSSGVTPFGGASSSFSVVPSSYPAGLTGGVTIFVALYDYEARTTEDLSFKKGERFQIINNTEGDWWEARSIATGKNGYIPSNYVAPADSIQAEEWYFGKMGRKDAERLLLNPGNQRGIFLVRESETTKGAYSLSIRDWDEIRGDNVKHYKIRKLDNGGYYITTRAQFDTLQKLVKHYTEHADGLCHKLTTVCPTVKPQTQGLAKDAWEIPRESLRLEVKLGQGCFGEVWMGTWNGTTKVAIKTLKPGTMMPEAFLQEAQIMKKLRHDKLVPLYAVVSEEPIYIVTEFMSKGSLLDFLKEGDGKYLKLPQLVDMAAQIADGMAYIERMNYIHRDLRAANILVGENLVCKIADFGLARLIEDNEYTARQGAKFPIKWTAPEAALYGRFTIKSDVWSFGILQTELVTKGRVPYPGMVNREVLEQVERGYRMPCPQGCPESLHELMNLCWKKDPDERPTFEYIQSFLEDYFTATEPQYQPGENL
Chain of Nuclear receptor ROR-gamma (Homo sapiens) (P51449 whole entry, looked up): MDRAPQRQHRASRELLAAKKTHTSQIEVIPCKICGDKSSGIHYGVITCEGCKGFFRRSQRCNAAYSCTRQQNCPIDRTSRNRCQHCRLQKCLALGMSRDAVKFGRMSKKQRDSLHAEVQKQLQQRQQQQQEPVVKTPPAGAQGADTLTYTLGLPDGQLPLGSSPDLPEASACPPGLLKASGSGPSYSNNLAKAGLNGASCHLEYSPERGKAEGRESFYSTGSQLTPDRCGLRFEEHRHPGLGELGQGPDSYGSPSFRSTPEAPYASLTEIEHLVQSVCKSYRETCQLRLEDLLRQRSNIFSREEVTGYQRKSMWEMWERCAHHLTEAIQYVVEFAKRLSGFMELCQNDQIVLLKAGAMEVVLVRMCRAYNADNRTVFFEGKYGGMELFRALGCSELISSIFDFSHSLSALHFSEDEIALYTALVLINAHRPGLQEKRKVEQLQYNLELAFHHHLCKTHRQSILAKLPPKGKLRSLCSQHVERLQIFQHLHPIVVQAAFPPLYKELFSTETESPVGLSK
Chain of Arylsulfatase A (Homo sapiens) (P15289 whole entry, looked up): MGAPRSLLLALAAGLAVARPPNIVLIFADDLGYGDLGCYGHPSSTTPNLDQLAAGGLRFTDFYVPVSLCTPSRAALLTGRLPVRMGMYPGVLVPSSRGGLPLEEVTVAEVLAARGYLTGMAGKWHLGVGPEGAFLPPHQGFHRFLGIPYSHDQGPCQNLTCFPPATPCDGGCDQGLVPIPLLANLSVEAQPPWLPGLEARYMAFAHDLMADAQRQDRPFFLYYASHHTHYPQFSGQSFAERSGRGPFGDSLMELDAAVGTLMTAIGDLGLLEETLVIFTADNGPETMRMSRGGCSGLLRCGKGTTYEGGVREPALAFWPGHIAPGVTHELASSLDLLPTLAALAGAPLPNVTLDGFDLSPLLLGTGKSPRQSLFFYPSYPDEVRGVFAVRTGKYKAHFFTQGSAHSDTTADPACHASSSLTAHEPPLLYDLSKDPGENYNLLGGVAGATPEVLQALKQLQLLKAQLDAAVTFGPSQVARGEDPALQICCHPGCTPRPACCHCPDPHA

CC(=O)O[C@]1(C(C)=O)CC[C@H]2[C@@H]3C[C@H](C)C4=CC(=O)CC[C@]4(C)[C@H]3CC[C@@]21C
inactive: activation [1] 0.858% and 1.58% | max response [2] 0.549% and -0.24% | Potency [4] | max response [5] -14.4% and -14.9% | outcome [6]
active: Potency [3] 16.8 µM

Nc1ccn([C@@H]2O[C@H](CO)[C@@H](O)C2(F)F)c(=O)n1
inactive: outcome [7] | outcome [8] | max response [9] 15.6% and -5%
1.07% [at 57.5 µM]: activity, percent of control [11]
-1.17% [at 57.5 µM]: remaining parasite growth % (stronger effect = lower value) [10]
0.276% [at 57.5 µM]: remaining proliferation (% of control), lower = more inhibition [12]

CC/C(=C(/CC)c1ccc(O)cc1)c1ccc(O)cc1
inactive: activation [1] -2.75% and -1.46% | max response [2] -0.699% and -4.24% | max response [5] 6.27% and -6.2% | max response [9] 26.7% | max response [13] -28.4% and -12.5% | outcome [6]

O=C(O)CCCCC(=O)O
inactive: activation [1] 0.177% | max response [2] -5.15% | Potency [4] | max response [5] 6.35% | max response [9] -5.63% | max response [13] 0.134% | outcome [6]

COc1cc2c(cc1O)CC[C@@H]1[C@@H]2CC[C@]2(C)[C@@H](O)CC[C@@H]12
90.1% and 79.2%: remaining parasite growth % (stronger effect = lower value) [10]
93.6% and 83.5%: activity, percent of control [11]
inactive: outcome [7] | outcome [8] | outcome [14] | outcome [15] | outcome [16] | outcome [17] | outcome [18] | outcome [19] | max response [9] -20.1% and 26.1%
93.9% and 38.4%: remaining proliferation (% of control), lower = more inhibition [12]
83.5%: parasite growth, % of DMSO control [20]

C=CCc1ccc(O)c(OC)c1
inactive: activation [1] 1.13% and 0.0788% | max response [2] -0.867% and -4.24% | Potency [3] | Potency [4] | max response [5] -2.21% and -7.34% | max response [9] 4.9% | max response [13] -4.89% and -5.68% | outcome [6]

CCC(=O)c1c(O)cc(O)cc1O
inactive: max response [9] 19%

CC(C)COC(=O)OCN1C(=O)CN(CCN2CC(=O)N(COC(=O)OCC(C)C)C(=O)C2)CC1=O
inactive: outcome [15] | outcome [16] | outcome [17] | outcome [18] | outcome [19] | max response [9] 5.95% and 28.2%

CCC(NC(C)C)C(O)c1ccc(O)c(O)c1 (centres undefined)
inactive: outcome [15] | outcome [16] | outcome [17] | outcome [18] | outcome [19] | max response [9] -4.31%
